# Compounds with a hit are over-represented: about 3.1% of the library has one in this group of screens.
# Env fusion inh: HIV envelope-mediated fusion inhibition; HeLa-JRFL Env/CEM21 cell fusion, luciferase; actives 1.1% (n = 360,000); inhibition, % at 12.3 µM;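 active = mean replicate inhibition score of at least 50 and every replicate individually at or above 50; inconclusive = only one of the two criteria met; inactive = mean below 50 and not all replicates reaching 50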
# GSIS activator: GLuc luminescence reporter in INS-1E cells, primary screen for activators of glucose-dependent secretion of insulin; INS-1E GLuc reporter insulin secretion, 2-3 h; activation, % at 16.6 µM; actives 0.61% (n = 370,000);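 active = lowest replicate activation of at least 40%, so every replicate reaches that level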
# miR122 inh: blocks miR-122 activity in Huh7 sensor cells. Huh7 miR-122 Renilla luciferase sensor, 48 h; neutral wells = 0, positive control = 100. activation (reporter increase), % at 12.5 µM. actives 0.3% (n = 340,000). AID 602342;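 active = mean replicate activation score at least 90 and every replicate individually at or above 90; inconclusive = only one of the two criteria met; inactive = neither criterion met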;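 note: higher luciferase means less miR-122 activity so hits act as miR-122 inhibitors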
# C2C12 statin: suppression of simvastatin myotoxicity; rescue of ATP level, % at 7.49 µM; actives 0.78% (n = 330,000); C2C12 myotubes + simvastatin, ATP luminescence, 48 h; scaled: DMSO 0, geranylgeraniol control 100;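 active = mean ATP rescue above about 67%, or every replicate alone reaching that limit, limit read from the data, passing the limit was not always enough; inconclusive = no clear call, values can overlap the other calls; inactive = mean under the limit and some replicate under it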;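 note: myotubes were challenged with 10 µM simvastatin during compound exposure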
# EWS-Fli block: EWS/Fli transcriptional activity inhibition. A673 NR0B1-luciferase reporter, viability-normalised. inhibition, % at 12.6 µM. actives 0.67% (n = 350,000);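 active = mean inhibition of at least 50% after viability correction, with every replicate also passing that limit; inconclusive = mean reaches 50% but only one of two replicates passes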;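 note: firefly luciferase signal divided by Alamar Blue viability fluorescence both relative to DMSO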
# PAX8 reporter: lowers PAX8-driven luciferase in RMG-I cells | RMG-I TPO-luciferase reporter, SteadyGlo, 24 h | inhibition, % at 12.6 µM | actives 1.2% (n = 360,000) | AID 652154;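 active = mean replicate inhibition at least 60% with every replicate also reaching 60%; inconclusive = only one of the two criteria is met; inactive = mean below 60% and not all replicates reaching 60%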;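 note: luciferase light reporting Pax8 driven TPO promoter activity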
# Numbers stand for hits; . = inactive; ? = inconclusive; / = no result shown; [ ] = another dose, or the depositor's remark.
SMILES,Env fusion inh,GSIS activator,miR122 inh,C2C12 statin,EWS-Fli block,PAX8 reporter
C[C@@H]1CN([C@@H](C)CO)C(=O)c2cccc(NS(=O)(=O)c3ccc(F)cc3)c2O[C@H]1CN(C)Cc1ccc(C(=O)Nc2ccccc2N)cc1,/,.,/,/,.,.
COCC#Cc1cnc2c(c1)C(=O)N([C@@H](C)CO)C[C@@H](C)[C@@H](CN(C)C(=O)CCN1CCCCC1)O2,.,.,.,.,.,/
C[C@@H]1CN([C@H](C)CO)C(=O)c2c(c3ccccc3n2C)-c2ccccc2CO[C@@H]1CN(C)C(=O)CCC(F)(F)F,.,.,/,.,.,.
COc1ccc(NC(=O)N(C)C[C@H]2OCCCC[C@@H](C)Oc3ccc(NS(C)(=O)=O)cc3C(=O)N([C@H](C)CO)C[C@H]2C)cc1,.,.,.,/,.,.
C[C@H](CO)N1C[C@H](C)[C@@H](CN(C)C(=O)Nc2ccc(F)cc2)Oc2c(NS(=O)(=O)c3ccccc3)cccc2C1=O,/,.,128[16.7 µM],.,.,.
CCCCCCCCN1C(=O)[C@H](CC(=O)NCc2cccc3ccccc23)C[C@@]2(C(=O)OCC)CCCC=C12,76,/,/,/,.,.
COc1cccc(NC(=O)N[C@@H]2C=C[C@@H](CC(=O)N3CCOCC3)O[C@@H]2CO)c1,/,.,/,/,.,/
CC[N+]1(C)CCC(O)(/C=C/c2ccccc2)C(C(=O)/C=C/c2ccccc2)C1 (configuration not stated),.,80.0,.,/,.,67.5
COc1ccc(-c2ccc3n(c2=O)C[C@@H]2[C@@H](CO)[C@H](C(=O)NCCN4CCCCC4)N(C)[C@H]32)cc1,/,.,/,/,.,.
C[C@@H]1CN([C@@H](C)CO)S(=O)(=O)c2ccc(C#Cc3ccccc3F)cc2O[C@@H]1CN(C)C(=O)c1ccc2c(c1)OCO2,.,.,.,.,.,77.6
COc1ccc2c3c(n(C)c2c1)[C@H](CO)N(C(=O)c1cccc(F)c1)CC31CCN(CC2CC2)CC1,/,.,/,/,/,/
Cc1ccc(S(=O)(=O)Nc2ccc3c(c2)C(=O)N([C@H](C)CO)C[C@@H](C)[C@H](CN(C)Cc2ccc(C(F)(F)F)cc2)OCCCC[C@H](C)O3)cc1,.,.,.,/,66,116
C=CCOc1ccc(/C=C/C(=O)OCC(=O)NCC2CCCCC2)cc1,.,.,.,.,.,.
c1ccc(-c2c[n+]3c(n2-c2ccccc2)CCC3)cc1,.,.,.,.,.,.
COc1ccc(CCNC(=O)CCc2nc3ccccc3[nH]2)cc1OC,.,90,.,.,.,.
O=C(c1ccc2c(c1)OCO2)N1CCCc2ccccc21,/,/,/,.,/,/
C[C@H](CO)N1C[C@H](C)[C@H](CN(C)S(=O)(=O)c2ccc(Cl)cc2)OCCCC[C@H](C)Oc2ccc(NC(=O)Nc3ccc(C(F)(F)F)cc3)cc2C1=O,.,.,.,/,.,77.9
O=c1c2c([N+](=O)[O-])cc([N+](=O)[O-])cc2nc2ccccn12,.,.,.,.,.,.
CC1CCCCN1c1ncnc2ccccc12 (configuration not stated),/,/,.,.,/,/
COc1ccc(OC)c(-c2cc(C(=O)Nc3c(C)nn(Cc4ccc(Cl)cc4)c3C)no2)c1,87.4,.,.,.,/,/
COc1ccccc1NC(=O)N1CCCCN2[C@H](CO)[C@H](c3ccc(-c4ccc(C)cc4)cc3)[C@@H]2C1,/,.,.,.,.,.
COc1cccc(Cn2c(-c3nonc3N)nc3ccccc32)c1,/,/,.,.,/,/
CC(C)(C)C1=Nn2c(nnc2C2CCCCC2)SC1,.,80.9,.,.,/,/
C[C@H]1CN([C@@H](C)CO)C(=O)c2cc(C#Cc3ccc(F)cc3)cnc2O[C@@H]1CN(C)Cc1ccccn1,.,.,.,/,.,/
COc1ccc(S(=O)(=O)c2c(C)c(NS(=O)(=O)c3ccccc3)cc(C)c2O)cc1,.,.,/,/,.,.
SMILES,Env fusion inh,GSIS activator,miR122 inh,C2C12 statin,EWS-Fli block,PAX8 reporter
COc1cc(NC(=O)Cn2ncc(Cl)c(Cl)c2=O)c(C)cc1[N+](=O)[O-],.,.,/,/,75.9,91.5
O=S(Cc1ccc(Br)cc1)Cc1nnc(SCc2ccc(Cl)cc2)n1-c1ccccc1 (configuration not stated),65.4,/,.,.,/,/
C[C@H](CO)N1C[C@H](C)[C@@H](CN(C)C(=O)Nc2ccc(F)cc2)Oc2ccc(NC(=O)C3CCCCC3)cc2C1=O,.,.,.,.,.,.
CN(Cc1ccc(F)cc1)C(=O)c1cc(COc2ccc(-n3cncn3)cc2)on1,62.5,.,.,.,.,.
COc1cccc(S(=O)(=O)N(C)C[C@H]2Oc3cc(C4=CCCC4)ccc3S(=O)(=O)N([C@@H](C)CO)C[C@H]2C)c1,110.2[16.7 µM],.,.,.,.,.
C=C(C)COC(=O)c1ccccc1C(=O)OCC1(C)CO1 (configuration not stated),.,/,.,98,.,.
O=C(Nc1ccc(NC(=O)c2cccs2)cc1)c1ccc2c(c1)OCO2,.,47.5,.,.,.,.
Cc1ccc(S(=O)(=O)N(C)C[C@@H]2OCCCC[C@H](C)Oc3ccc(NC(=O)Nc4ccc(C(F)(F)F)cc4)cc3C(=O)N([C@@H](C)CO)C[C@@H]2C)cc1,.,.,.,/,.,.
C/C(=N\NS(=O)(=O)c1ccc(C)cc1)c1ccc(C)o1,.,.,.,.,.,.
O=C(Cc1ccc(F)cc1)OCC(=O)N1CCN(S(=O)(=O)c2ccc(Cl)cc2)CC1,.,.,.,.,.,101.3
COc1ccc(S(=O)(=O)Nc2cc(C)c(O)c(S(=O)(=O)c3ccccc3)c2)cc1,.,/,129,.,/,.
COCCCn1c(=O)/c(=C\c2ccccc2OC(F)F)s/c1=C(/C#N)C(N)=O,.,.,167.1,.,.,.
O=C(C#Cc1ccccc1)c1ccccc1,.,.,.,.,70.4,.
Cc1ccc(S(=O)(=O)N[C@@H]2C=C[C@H](CC(=O)NCCc3ccncc3)O[C@H]2CO)cc1,.,.,/,.,.,.
CCCCOc1ccc(C(=O)Nc2ccc(OCC(=O)N3CCOCC3)cc2)cc1,/,.,.,.,.,/
N/C(=N\OC(=O)c1ccc(Cl)cc1[N+](=O)[O-])c1ccccn1,.,.,.,.,.,.
Cc1cc(Cl)n2nc(C)c(-c3ccc(Cl)cc3)c2n1,.,/,/,/,.,80.9
COCC#Cc1ccc2c(c1)O[C@@H](CN(C)Cc1ccncc1)[C@H](C)CN([C@@H](C)CO)S2(=O)=O,.,.,.,.,.,/
COc1ccc(-c2c(C)nn3c(C)cc(C)nc23)cc1,.,.,.,.,.,.
CCN(CCNCC(O)COc1ccccc1C(C)C)c1cccc(C)c1 (configuration not stated),.,383,.,.,.,.

# Screening data deposited in PubChem by Broad Institute.
